Experimental data as given in the supplement of paper PMC11732987, “Enantioselective OTUD7B fragment discovery through chemoproteomics screening and high-throughput optimisation” (Communications Chemistry, 2025).

What was measured:
Test in all cases: log2 ratio of Biotin-Ahx-Ub-VS probe labelling (fragment/DMSO); higher = less target engagement (more negative = stronger competition), active = hit call of the paper (q ≤ 0.05, log2 ratio ≤ -1)
Conditions in all cases: compound concentration: 200 uM; treatment time: 3 h
USP19 = target: T1, USP19 (UniProt O94966)
T1 sequence (whole entry): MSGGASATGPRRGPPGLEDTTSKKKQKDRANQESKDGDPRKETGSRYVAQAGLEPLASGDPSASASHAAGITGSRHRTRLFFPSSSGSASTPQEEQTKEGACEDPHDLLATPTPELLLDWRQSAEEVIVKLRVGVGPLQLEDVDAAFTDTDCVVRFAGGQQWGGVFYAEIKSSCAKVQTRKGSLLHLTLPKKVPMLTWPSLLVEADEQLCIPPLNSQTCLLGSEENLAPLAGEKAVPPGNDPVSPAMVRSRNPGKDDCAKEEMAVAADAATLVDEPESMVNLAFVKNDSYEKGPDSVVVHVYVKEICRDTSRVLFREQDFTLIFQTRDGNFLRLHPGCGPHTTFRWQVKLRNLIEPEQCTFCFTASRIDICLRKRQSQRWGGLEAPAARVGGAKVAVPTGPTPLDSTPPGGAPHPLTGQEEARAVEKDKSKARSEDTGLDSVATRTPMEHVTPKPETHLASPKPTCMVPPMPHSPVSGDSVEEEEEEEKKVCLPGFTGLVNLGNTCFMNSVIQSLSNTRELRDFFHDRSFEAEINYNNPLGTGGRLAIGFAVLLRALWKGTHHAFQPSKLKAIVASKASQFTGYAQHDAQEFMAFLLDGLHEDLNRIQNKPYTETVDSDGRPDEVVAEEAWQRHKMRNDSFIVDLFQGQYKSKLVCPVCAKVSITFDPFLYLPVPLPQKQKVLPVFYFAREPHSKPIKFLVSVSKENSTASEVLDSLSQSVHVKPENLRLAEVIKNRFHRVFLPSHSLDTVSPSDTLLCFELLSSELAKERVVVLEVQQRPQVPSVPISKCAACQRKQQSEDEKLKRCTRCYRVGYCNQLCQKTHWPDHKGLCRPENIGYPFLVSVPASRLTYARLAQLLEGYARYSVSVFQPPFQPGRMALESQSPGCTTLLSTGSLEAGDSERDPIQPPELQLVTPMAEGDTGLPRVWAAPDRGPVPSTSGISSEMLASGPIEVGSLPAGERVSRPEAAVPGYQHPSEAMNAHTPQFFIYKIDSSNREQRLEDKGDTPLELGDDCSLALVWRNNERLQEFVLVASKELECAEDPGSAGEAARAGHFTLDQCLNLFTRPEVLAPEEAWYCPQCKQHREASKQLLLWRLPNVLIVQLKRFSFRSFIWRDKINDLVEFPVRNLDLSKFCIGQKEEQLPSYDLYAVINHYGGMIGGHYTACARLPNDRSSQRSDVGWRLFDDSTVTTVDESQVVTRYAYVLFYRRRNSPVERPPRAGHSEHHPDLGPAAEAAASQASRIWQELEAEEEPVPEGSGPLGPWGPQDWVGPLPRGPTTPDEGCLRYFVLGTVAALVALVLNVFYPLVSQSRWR
In short: (§1)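 Each value is an average log2 ratio of fragment to vehicle, tested by unpaired t-test. The underlying Spectronaut label-free quantities were global-median-normalised, and only proteins with ≥2 unique peptides were included. Triplicate HEK293T lysate samples (495 µg) were exposed to fragment at 200 µM or vehicle for 3 h, then to Biotin-Ahx-Ub-VS at 0.5 µM final for 1 h, before NeutrAvidin enrichment of labelled DUBs, LysC and trypsin digestion, and diaPASEF LC-MS/MS.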

USP22 = target: T2, USP22 (UniProt Q9UPT9)
T2 sequence (whole entry): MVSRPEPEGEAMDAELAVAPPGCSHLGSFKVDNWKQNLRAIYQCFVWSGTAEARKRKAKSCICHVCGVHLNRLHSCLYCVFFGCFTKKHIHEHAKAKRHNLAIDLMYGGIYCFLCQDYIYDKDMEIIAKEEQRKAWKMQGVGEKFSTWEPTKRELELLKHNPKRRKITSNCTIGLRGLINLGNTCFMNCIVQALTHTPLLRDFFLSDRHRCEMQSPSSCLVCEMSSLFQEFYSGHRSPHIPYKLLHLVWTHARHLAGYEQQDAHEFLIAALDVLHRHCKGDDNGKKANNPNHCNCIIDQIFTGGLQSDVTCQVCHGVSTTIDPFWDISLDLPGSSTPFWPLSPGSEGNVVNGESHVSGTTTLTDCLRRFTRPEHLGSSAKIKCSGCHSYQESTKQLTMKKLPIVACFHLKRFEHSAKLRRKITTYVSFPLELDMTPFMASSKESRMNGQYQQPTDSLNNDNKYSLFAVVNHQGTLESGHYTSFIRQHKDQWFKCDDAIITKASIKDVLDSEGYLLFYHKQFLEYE
In short: as §1

USP24 = USP24 (UniProt Q9UPU5)
Sequence of USP24 (Q9UPU5 whole entry): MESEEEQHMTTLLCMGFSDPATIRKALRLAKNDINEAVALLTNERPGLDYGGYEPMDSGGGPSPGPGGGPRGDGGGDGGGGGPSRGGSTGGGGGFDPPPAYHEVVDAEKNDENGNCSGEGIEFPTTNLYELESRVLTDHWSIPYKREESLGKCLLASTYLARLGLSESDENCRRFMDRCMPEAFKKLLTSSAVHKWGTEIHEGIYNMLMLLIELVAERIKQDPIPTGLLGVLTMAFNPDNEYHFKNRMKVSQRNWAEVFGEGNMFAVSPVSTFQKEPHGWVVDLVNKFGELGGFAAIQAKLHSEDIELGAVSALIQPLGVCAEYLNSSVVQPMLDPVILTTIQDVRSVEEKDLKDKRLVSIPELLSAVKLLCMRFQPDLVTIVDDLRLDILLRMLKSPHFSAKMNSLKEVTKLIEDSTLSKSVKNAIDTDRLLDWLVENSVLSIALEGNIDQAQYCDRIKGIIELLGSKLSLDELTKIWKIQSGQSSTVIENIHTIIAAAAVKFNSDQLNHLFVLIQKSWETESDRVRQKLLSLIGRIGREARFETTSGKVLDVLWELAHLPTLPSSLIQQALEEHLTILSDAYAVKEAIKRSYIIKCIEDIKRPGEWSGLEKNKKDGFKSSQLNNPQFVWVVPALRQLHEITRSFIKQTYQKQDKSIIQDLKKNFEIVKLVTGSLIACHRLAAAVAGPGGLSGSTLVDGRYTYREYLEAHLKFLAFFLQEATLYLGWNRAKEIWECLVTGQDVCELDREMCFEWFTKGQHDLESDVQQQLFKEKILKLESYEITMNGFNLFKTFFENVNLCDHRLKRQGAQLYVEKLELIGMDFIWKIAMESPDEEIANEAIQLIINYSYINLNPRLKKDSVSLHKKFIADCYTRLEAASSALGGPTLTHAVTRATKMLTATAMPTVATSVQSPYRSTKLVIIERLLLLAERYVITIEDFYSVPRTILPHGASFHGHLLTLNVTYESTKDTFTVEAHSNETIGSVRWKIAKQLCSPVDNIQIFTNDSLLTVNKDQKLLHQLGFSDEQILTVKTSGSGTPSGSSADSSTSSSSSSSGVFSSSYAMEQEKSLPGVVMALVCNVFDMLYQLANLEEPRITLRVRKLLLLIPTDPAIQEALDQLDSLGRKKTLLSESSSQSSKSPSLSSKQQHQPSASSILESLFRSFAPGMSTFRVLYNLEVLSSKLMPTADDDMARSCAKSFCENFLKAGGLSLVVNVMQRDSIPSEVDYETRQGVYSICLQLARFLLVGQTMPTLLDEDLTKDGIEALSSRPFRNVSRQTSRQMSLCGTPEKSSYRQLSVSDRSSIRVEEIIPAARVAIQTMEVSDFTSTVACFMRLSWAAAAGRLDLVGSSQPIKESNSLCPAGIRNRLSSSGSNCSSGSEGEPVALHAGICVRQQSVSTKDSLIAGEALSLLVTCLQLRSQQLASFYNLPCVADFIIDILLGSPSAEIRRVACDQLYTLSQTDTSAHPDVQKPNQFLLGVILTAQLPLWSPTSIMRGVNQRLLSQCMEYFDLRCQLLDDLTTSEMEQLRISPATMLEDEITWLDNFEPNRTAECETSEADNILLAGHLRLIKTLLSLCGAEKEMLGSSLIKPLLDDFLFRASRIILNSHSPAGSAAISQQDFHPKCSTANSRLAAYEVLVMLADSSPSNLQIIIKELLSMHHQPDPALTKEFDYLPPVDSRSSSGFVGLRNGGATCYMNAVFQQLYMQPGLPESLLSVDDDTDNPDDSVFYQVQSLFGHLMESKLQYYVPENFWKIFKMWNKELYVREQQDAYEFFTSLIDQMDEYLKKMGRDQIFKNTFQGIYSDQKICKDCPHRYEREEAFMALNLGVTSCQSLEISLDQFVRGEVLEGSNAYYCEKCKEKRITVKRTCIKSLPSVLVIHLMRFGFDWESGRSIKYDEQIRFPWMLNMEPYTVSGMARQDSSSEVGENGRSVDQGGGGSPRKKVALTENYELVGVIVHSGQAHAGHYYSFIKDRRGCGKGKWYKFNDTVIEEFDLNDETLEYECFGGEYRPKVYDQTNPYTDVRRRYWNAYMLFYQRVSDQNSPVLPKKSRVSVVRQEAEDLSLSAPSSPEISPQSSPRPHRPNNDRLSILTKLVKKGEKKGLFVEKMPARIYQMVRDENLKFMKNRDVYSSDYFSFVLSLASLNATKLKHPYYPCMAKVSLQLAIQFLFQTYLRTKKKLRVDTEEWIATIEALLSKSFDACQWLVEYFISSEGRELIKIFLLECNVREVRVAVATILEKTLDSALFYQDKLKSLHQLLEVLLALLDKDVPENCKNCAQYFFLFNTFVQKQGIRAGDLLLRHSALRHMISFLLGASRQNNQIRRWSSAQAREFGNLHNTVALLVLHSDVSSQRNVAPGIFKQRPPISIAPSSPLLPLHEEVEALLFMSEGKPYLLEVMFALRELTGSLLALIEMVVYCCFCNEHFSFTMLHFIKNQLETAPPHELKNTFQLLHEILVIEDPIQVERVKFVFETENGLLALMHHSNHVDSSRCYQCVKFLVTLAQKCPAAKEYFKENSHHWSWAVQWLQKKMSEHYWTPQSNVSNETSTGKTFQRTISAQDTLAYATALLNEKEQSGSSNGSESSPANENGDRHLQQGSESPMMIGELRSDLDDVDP
In short: as §1

USP25 = target: T3, USP25 (UniProt Q9UHP3)
T3 sequence (whole entry): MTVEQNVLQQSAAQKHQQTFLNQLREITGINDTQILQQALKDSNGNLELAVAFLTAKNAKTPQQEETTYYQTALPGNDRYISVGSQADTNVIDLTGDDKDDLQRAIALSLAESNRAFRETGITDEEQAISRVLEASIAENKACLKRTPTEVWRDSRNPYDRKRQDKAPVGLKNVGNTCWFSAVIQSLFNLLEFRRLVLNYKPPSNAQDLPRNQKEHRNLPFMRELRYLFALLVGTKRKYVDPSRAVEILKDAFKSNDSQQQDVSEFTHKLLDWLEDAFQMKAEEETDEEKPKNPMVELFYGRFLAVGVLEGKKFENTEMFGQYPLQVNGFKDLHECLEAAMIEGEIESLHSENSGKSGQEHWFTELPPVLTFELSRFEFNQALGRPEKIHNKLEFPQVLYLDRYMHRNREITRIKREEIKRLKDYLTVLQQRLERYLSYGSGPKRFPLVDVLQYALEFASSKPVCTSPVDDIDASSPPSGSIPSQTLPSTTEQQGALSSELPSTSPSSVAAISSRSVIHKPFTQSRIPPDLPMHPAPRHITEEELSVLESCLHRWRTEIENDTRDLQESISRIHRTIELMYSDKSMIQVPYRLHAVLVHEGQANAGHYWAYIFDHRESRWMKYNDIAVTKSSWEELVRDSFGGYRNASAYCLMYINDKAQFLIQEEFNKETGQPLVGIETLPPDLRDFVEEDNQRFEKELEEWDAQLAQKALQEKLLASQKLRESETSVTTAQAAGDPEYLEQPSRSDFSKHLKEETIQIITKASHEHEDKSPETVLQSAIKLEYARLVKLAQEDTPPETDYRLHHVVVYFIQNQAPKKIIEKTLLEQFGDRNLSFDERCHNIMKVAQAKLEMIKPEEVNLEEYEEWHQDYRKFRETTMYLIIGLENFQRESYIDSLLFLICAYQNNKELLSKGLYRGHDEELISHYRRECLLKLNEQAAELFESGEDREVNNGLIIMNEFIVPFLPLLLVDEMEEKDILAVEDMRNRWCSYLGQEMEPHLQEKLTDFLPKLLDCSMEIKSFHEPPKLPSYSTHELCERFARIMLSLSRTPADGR
In short: as §1

USP28 = target: T4, USP28 (UniProt Q96RU2)
T4 sequence (whole entry): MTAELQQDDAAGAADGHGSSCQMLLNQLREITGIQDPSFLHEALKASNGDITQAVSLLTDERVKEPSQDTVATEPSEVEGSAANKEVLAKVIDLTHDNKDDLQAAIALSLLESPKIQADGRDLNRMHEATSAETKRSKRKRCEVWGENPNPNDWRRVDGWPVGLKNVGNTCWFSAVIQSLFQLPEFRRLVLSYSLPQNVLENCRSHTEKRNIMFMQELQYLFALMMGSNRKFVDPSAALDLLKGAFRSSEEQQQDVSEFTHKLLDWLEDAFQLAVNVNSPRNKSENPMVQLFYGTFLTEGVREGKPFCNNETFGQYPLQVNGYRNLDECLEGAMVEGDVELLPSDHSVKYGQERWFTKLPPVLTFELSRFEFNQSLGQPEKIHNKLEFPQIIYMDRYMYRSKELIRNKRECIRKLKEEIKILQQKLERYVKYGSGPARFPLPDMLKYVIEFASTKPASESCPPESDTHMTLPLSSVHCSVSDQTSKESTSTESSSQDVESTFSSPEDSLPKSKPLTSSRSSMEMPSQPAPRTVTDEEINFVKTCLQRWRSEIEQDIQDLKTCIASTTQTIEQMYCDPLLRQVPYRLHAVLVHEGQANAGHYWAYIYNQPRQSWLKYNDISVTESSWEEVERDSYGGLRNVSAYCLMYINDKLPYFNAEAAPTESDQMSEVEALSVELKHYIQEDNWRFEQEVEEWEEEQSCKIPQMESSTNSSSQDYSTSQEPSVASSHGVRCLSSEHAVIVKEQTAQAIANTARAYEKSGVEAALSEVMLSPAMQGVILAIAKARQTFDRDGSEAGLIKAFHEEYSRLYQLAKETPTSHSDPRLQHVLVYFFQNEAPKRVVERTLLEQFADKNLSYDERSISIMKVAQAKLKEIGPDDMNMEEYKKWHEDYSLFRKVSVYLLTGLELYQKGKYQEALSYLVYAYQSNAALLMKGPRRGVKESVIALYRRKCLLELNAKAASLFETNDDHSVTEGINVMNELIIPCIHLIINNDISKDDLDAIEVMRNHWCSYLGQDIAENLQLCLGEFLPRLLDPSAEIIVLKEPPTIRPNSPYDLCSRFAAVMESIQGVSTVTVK
In short: as §1

Measured: log2 ratio of Biotin-Ahx-Ub-VS probe labelling

Cl.O=C(CCl)N[C@H]1C[C@@H](n2cccn2)C1
inactive: USP19 -0.157 | USP22 0.044 | USP24 -0.464 | USP25 -0.201 | USP28 -0.188
